{"source": "the supplement of paper PMC11006884", "note": "Targets with a hit are over-represented here; the source holds about 6,500 in all. About 2% of all pairs of compound and target were hits. A number with no mark means an inactive call.", "data": [{"compound": "COC(=O)C#Cc1ccccc1 [methyl 3-phenylpropiolate]", "experiment": "log2 ratio of iodoacetamide-alkyne labeling of the cysteine site, DMSO over compound (competition); higher = stronger covalent engagement of the cysteine by the compound, active = 1 or more", "details": "500 µM; treatment time 1 h; system: HEK293T cell lysate", "how_it_was_run": "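HEK293T lysate (2 mg/mL) was treated with DMSO or electrophile (500 µM, 1 h, ambient temperature), then iodoacetamide alkyne (1 h), clicked to sCIP-TMT reagents, pooled, trypsin-digested overnight at 37 °C, streptavidin-enriched and acid-eluted. Peptides were run on Orbitrap Eclipse LC-MS/MS with FAIMS and quantified in FragPipe. The log2 competition ratio per cysteine is mean control-channel over mean compound-channel reporter intensity. Duplicate channels and three replicates were used, and cysteines quantified in only one replicate were excluded.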", "values": [{"target": "MRPS18C C90 (UniProt Q9Y3D5)", "log2 ratio of iodoacetamide-alkyne labeling": 0.167}, {"target": "TLN1 C2161 (UniProt Q9Y490)", "log2 ratio of iodoacetamide-alkyne labeling": -0.0698}, {"target": "PDS5B C1069 (UniProt Q9NTI5)", "sequence (Q9NTI5 whole entry)": "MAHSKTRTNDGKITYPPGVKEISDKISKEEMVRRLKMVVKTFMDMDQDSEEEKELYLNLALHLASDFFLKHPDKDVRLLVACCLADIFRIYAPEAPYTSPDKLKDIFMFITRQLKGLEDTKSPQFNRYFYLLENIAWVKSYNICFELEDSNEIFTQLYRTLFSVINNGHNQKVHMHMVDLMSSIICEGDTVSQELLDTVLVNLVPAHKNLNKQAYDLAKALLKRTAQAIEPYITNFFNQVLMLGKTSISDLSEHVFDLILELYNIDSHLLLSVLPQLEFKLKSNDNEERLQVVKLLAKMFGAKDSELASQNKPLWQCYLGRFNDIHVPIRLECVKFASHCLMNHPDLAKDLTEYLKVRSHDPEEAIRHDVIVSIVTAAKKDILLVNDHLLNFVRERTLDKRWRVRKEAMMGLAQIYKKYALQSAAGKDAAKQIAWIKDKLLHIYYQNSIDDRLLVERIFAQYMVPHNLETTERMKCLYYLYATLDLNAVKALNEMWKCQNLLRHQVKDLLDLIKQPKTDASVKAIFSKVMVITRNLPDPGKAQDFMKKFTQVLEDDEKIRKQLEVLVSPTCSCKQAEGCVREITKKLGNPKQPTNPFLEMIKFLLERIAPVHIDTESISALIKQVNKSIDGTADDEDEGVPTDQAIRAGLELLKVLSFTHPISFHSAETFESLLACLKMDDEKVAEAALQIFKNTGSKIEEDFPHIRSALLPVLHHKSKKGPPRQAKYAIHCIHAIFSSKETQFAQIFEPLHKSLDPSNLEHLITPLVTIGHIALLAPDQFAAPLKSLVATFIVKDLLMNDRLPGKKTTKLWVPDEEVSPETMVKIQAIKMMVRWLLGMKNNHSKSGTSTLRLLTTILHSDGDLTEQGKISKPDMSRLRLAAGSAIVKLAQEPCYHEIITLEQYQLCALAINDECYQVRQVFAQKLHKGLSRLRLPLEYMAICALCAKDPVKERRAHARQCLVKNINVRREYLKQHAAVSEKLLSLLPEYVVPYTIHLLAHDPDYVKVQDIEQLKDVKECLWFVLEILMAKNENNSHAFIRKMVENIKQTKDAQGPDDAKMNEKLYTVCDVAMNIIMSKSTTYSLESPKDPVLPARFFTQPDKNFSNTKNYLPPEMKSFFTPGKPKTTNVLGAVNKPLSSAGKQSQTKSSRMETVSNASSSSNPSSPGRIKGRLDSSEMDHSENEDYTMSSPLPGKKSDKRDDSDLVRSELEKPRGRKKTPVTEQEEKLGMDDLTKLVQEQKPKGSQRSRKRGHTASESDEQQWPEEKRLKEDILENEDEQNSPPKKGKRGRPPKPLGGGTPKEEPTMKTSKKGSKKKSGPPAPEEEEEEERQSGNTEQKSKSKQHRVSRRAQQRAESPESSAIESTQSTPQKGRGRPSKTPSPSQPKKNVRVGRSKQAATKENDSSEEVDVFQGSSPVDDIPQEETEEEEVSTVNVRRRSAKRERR", "log2 ratio of iodoacetamide-alkyne labeling": 0.199}, {"target": "KCTD5 C6 (UniProt Q9NXV2)", "sequence (Q9NXV2 whole entry, looked up)": "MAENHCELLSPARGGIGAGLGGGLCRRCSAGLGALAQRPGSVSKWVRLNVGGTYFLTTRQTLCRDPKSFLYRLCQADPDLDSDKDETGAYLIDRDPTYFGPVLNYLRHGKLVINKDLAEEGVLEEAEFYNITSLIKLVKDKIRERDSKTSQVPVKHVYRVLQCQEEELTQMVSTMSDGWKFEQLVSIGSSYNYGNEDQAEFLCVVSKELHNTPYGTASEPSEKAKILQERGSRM", "log2 ratio of iodoacetamide-alkyne labeling": 0.701}, {"target": "OSTC C14 (UniProt Q9NRP0)", "log2 ratio of iodoacetamide-alkyne labeling": 0.193}, {"target": "POLDIP2 C143 (UniProt Q9Y2S7)", "sequence (Q9Y2S7 whole entry)": "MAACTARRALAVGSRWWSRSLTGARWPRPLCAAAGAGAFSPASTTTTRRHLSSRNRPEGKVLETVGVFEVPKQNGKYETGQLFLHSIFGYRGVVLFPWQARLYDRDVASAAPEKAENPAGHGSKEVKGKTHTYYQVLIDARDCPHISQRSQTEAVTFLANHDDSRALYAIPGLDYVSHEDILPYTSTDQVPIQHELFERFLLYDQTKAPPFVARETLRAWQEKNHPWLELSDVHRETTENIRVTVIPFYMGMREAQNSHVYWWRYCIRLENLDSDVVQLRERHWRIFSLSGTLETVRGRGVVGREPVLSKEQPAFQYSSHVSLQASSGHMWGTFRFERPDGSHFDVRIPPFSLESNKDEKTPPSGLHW", "log2 ratio of iodoacetamide-alkyne labeling": 0.786}, {"target": "TBCD C234 (UniProt Q9BTW9)", "log2 ratio of iodoacetamide-alkyne labeling": 0.281}, {"target": "ACTR6 C339 (UniProt Q9GZN1)", "log2 ratio of iodoacetamide-alkyne labeling": 0.248}, {"target": "TPX2 C145 (UniProt Q9ULW0)", "log2 ratio of iodoacetamide-alkyne labeling": 0.384}, {"target": "DERA C118 (UniProt Q9Y315)", "log2 ratio of iodoacetamide-alkyne labeling": 0.275}, {"target": "UniProt Q9Y5J5_C87", "log2 ratio of iodoacetamide-alkyne labeling": 0.486}, {"target": "FAM120A C279 (UniProt Q9NZB2)", "log2 ratio of iodoacetamide-alkyne labeling": -0.00137}, {"target": "NOTCH3 C134 (UniProt Q9UM47)", "log2 ratio of iodoacetamide-alkyne labeling": "1.63 (active)"}, {"target": "EPS15L1 C470 (UniProt Q9UBC2)", "log2 ratio of iodoacetamide-alkyne labeling": 0.13}, {"target": "BICC1 C621 (UniProt Q9H694)", "sequence (Q9H694 whole entry)": "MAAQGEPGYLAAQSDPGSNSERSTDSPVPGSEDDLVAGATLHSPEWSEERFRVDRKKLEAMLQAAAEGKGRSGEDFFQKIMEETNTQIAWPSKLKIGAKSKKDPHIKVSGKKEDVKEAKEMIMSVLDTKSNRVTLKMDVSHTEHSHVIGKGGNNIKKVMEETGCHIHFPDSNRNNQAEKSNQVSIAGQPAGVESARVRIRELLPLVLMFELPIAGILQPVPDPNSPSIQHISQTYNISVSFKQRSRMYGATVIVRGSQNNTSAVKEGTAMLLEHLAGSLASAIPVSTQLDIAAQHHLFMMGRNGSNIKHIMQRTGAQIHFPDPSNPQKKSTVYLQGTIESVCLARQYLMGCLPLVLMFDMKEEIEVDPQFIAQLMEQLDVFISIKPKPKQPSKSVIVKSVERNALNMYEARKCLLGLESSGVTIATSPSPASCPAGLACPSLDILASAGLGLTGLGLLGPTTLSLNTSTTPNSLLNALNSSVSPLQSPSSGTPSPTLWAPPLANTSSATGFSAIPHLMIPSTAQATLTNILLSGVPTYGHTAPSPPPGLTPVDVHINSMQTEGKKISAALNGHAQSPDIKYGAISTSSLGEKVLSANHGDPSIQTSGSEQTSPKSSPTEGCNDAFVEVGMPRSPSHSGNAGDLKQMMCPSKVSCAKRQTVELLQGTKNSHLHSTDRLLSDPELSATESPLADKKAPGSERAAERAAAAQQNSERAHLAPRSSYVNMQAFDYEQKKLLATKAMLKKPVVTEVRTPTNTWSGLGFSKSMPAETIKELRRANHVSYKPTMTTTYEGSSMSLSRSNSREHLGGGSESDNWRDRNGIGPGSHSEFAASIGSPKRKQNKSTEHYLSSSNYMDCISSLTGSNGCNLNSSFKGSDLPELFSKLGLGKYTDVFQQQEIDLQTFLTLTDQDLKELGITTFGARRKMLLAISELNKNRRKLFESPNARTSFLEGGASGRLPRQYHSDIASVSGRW", "log2 ratio of iodoacetamide-alkyne labeling": 0.525}, {"target": "ANAPC1 C1412 (UniProt Q9H1A4)", "log2 ratio of iodoacetamide-alkyne labeling": 0.0508}, {"target": "ATXN10 C354 (UniProt Q9UBB4)", "log2 ratio of iodoacetamide-alkyne labeling": "1.32 (active)"}, {"target": "GPATCH8 C569 (UniProt Q9UKJ3)", "log2 ratio of iodoacetamide-alkyne labeling": 0.815}, {"target": "GSTK1 C176 (UniProt Q9Y2Q3)", "log2 ratio of iodoacetamide-alkyne labeling": 0.387}, {"target": "HNRNPUL1 C291 (UniProt Q9BUJ2)", "log2 ratio of iodoacetamide-alkyne labeling": 0.483}, {"target": "PRPF19 C230 (UniProt Q9UMS4)", "log2 ratio of iodoacetamide-alkyne labeling": 0.231}, {"target": "GNE C357 (UniProt Q9Y223)", "log2 ratio of iodoacetamide-alkyne labeling": 0.234}, {"target": "BCAP29 C171 (UniProt Q9UHQ4)", "log2 ratio of iodoacetamide-alkyne labeling": "1.1 (active)"}, {"target": "RUVBL2 C227 (UniProt Q9Y230)", "log2 ratio of iodoacetamide-alkyne labeling": 0.198}, {"target": "DDX19A C224 (UniProt Q9NUU7)", "sequence (Q9NUU7 whole entry)": "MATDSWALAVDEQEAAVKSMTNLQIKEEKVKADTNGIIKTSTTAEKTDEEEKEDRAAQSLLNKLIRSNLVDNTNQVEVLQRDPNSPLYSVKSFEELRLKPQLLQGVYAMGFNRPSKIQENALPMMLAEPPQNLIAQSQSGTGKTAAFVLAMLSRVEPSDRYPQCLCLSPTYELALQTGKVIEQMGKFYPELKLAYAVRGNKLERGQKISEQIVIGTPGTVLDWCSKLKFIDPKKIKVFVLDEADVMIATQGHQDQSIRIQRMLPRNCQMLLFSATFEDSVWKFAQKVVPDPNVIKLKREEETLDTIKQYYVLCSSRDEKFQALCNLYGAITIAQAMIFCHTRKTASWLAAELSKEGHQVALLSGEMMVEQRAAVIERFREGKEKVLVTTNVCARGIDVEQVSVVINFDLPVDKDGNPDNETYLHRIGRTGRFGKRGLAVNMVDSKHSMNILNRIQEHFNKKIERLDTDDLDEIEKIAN", "log2 ratio of iodoacetamide-alkyne labeling": 0.0835}, {"target": "UniProt Q9Y3D0_C93", "log2 ratio of iodoacetamide-alkyne labeling": 0.0692}, {"target": "UNC45A C34 (UniProt Q9H3U1)", "log2 ratio of iodoacetamide-alkyne labeling": 0.0992}, {"target": "UniProt Q9BWW4_C80", "log2 ratio of iodoacetamide-alkyne labeling": 0.318}, {"target": "SETD2 C958 (UniProt Q9BYW2)", "log2 ratio of iodoacetamide-alkyne labeling": "1.02 (active)"}, {"target": "UniProt Q9BXJ9_C465", "log2 ratio of iodoacetamide-alkyne labeling": 0.109}, {"target": "CHORDC1 C5 (UniProt Q9UHD1)", "log2 ratio of iodoacetamide-alkyne labeling": -0.0481}, {"target": "GPHN C293 (UniProt Q9NQX3)", "sequence (Q9NQX3 whole entry, looked up)": "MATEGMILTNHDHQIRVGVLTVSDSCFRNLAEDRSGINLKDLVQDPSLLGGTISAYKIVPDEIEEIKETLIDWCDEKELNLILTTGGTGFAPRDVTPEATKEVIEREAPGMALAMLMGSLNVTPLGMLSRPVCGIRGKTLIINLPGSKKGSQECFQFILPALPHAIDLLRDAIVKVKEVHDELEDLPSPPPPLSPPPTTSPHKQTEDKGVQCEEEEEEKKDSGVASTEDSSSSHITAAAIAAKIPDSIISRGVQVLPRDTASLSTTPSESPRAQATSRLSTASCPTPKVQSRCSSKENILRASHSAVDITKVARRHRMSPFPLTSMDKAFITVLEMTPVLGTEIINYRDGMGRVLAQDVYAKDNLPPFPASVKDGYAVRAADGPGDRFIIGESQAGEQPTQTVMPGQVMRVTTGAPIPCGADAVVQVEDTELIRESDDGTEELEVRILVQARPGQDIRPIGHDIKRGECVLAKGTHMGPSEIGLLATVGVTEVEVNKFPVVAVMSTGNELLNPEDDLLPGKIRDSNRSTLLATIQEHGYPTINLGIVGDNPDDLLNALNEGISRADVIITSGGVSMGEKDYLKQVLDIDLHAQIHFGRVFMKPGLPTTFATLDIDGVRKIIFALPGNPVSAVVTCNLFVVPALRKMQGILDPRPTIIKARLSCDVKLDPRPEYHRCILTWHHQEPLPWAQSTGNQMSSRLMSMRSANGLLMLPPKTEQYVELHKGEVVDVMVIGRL", "log2 ratio of iodoacetamide-alkyne labeling": "1.12 (active)"}, {"target": "DDX20 C524 (UniProt Q9UHI6)", "sequence (Q9UHI6 whole entry, looked up)": "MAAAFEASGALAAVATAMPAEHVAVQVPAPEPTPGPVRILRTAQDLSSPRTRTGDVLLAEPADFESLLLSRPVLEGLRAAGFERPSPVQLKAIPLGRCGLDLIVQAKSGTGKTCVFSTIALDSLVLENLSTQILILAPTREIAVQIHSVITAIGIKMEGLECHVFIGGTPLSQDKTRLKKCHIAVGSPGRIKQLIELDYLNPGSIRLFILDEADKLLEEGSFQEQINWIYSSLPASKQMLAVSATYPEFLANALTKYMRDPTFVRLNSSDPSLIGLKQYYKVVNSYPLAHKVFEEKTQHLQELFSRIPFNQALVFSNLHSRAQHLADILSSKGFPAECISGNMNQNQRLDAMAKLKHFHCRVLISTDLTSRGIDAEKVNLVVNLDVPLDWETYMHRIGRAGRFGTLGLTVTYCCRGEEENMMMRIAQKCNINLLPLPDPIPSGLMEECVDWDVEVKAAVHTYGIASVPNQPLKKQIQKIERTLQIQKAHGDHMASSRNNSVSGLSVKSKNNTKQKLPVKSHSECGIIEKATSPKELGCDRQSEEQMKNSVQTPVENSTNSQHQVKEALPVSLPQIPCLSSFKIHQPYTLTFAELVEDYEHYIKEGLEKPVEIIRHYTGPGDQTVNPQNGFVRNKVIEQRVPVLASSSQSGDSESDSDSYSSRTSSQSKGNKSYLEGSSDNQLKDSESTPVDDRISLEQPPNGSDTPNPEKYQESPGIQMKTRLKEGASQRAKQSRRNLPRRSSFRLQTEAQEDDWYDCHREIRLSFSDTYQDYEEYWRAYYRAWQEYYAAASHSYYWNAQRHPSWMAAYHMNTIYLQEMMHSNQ", "log2 ratio of iodoacetamide-alkyne labeling": 0.6}, {"target": "NFU1 C213 (UniProt Q9UMS0)", "log2 ratio of iodoacetamide-alkyne labeling": 0.895}, {"target": "AGTPBP1 C567 (UniProt Q9UPW5)", "log2 ratio of iodoacetamide-alkyne labeling": "1.18 (active)"}, {"target": "REXO4 C382 (UniProt Q9GZR2)", "log2 ratio of iodoacetamide-alkyne labeling": "1.23 (active)"}, {"target": "ATG3 C182 (UniProt Q9NT62)", "log2 ratio of iodoacetamide-alkyne labeling": 0.632}, {"target": "RBM27 C776 (UniProt Q9P2N5)", "log2 ratio of iodoacetamide-alkyne labeling": 0.232}, {"target": "MDN1 C271 (UniProt Q9NU22)", "log2 ratio of iodoacetamide-alkyne labeling": 0.728}, {"target": "IKBKG C347 (UniProt Q9Y6K9)", "log2 ratio of iodoacetamide-alkyne labeling": 0.397}]}]}
